Screening data from PubChem BioAssay.
SKN-1 inh = blocks SKN-1 activity in C. elegans | C. elegans VP596 Pgst-4::GFP/RFP ratio, acrylamide-induced, 24 h | inhibition, % at 21.8 µM | 0.49% of 360,000 active | AID 624304;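 active = interference check ratio from 0.5 to 1.5 plus GFP to RFP signal ratio inhibition reaching or exceeding a fixed threshold, cut at about 30% in these data, passing the limit was not always enough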
ATG4B inhibitor = blocks human ATG4B protease cleavage of LC3 substrate. Q9Y4P1. ATG4B cleavage of LC3-PLA2, NBD-HPC fluorescence, 1 h. inhibition, % at 8.33 µM. 0.51% of 340,000 active. AID 504462; in the data active = inhibition above about 40%
CHRM1 antagonist = antagonists of human M1 muscarinic receptor; inhibition, % at 3 µM; CHO-K1 hM1, Fluo-8 calcium fluorescence, ACh EC80 antagonist; P11229; 1.3% of 360,000 active;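 active = percent inhibition above its own plate's cutoff, namely the mean of that plate's compound wells plus 3 SD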;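 also: peak over basal fluorescence ratio during 140 s after agonist addition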
Target sequence (P11229 whole entry, looked up): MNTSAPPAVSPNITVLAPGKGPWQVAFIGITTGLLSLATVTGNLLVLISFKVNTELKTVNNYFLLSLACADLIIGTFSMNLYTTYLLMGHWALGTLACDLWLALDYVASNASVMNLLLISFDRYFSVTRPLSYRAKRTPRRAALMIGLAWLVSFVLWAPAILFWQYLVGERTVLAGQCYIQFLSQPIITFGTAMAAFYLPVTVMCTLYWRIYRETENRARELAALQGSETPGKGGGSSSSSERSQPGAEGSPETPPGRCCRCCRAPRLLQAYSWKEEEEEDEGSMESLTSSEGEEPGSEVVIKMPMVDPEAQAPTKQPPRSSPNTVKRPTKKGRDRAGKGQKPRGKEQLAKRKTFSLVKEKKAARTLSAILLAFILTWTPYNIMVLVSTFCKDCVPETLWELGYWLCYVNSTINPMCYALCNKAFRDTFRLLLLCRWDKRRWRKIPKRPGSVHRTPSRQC
M1 ag = human M1 muscarinic receptor agonism | P11229 | CHO-K1 hM1, Fluo-8 calcium fluorescence, agonist mode; 0% DMSO, 100% acetylcholine EC100 | activation, % at 3 µM | 0.33% of 360,000 active | AID 588814;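 active = activation above the run's mean compound activation plus 3 SD, cut at about 16% in these data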;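 also: peak over basal fluorescence ratio within a 140 s kinetic read after compound addition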
M1 PAM = potentiates human M1 receptor response to acetylcholine; P11229; CHO-K1 hM1, Fluo-8 calcium fluorescence, ACh EC20; 0% = ACh EC20, 100% = maximal ACh; activation, % at 3 µM; 0.088% of 360,000 active; in the data active = activation above about 19%, passing the limit was not always enough
Myeloid diff MLP = myeloid differentiation induction | ER-HoxA9 myeloid progenitors, lysozyme-GFP differentiation, flow cytometry | calls only at 10 µM | 1% of 360,000 active | AID 624256;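 active = normalized GFP-positive differentiation at or above the plate's own cutoff, the solvent-only control mean plus 3 SD; inconclusive = no clear call, values can overlap the other calls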;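 also: cells exposed to compound for four days before flow analysis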
Each line names hits and unclear results; the compound was inactive in the other large screens. Shown are actives, neighbours in structure and some others; about 3.5% of the full set was active somewhere.

CNC(=O)OCc1snc(-c2ccccc2)c1COC(=O)NC	none (no result: ATG4B inhibitor)
COc1ccc2cc1Oc1ccc(cc1)CC1c3c(cc(OC)c4c3Oc3cc5c(cc3O4)CCNC5C2)CCN1C (centres undefined)	CHRM1 antagonist 91, Myeloid diff MLP active
Cc1cccc(C(=O)NN2S(=O)(=O)c3ccccc3S2(=O)=O)c1	CHRM1 antagonist 32.9
CC(=O)Oc1ccc2nc(-c3ccco3)oc(=O)c2c1	none
CC(C)(C)NC(=O)CN(C(=O)CCN1CCCc2ccccc21)C(C)(C)C	SKN-1 inh 40
Brc1cccc(-c2nc(-c3ccncc3)no2)c1	SKN-1 inh 76.7
Cc1cccc(NC(=O)CSc2nc3c([nH]c4ccccc43)c(=O)n2C)c1	none
CC(NC(=O)Cc1ccc(S(=O)(=O)N2CCOCC2)s1)c1ccc(Cl)cc1Cl (centres undefined)	none
COc1ccc(NC(=O)c2cc(S(=O)(=O)N3CCOCC3)cs2)cc1	none
CCCc1nc2oc3c(Cl)ncnc3c2c2c1CCCC2	CHRM1 antagonist 52
Cc1ccc(S(=O)(=O)Nc2ccccc2N=Cc2c(F)c(F)c(F)c(F)c2F)cc1	none
O=C(NCC(c1ccco1)N1CCCC1)c1ccc(S(=O)(=O)Nc2ccc(F)cc2)cc1 (centres undefined)	CHRM1 antagonist 49.6
CC(C)(C)c1ccc(C(=O)NC(=S)NNC(=O)COc2ccccc2)cc1	M1 ag 24
CCOC(=O)/C=c1/s/c(=C/c2ccc3cc(OC)ccc3c2)c(=O)n1CC(=O)NCC1CCCO1 (centres undefined)	none
CN1C2C=CC(=O)C1C1C(=O)N(c3ccccc3)C(=O)C12 (centres undefined)	none (no result: ATG4B inhibitor)
COc1ccc(C(c2nnnn2CCc2ccccc2)N2CCN(C3CCCC3)CC2)cc1 (centres undefined)	none
COc1ccccc1C(CNC(=O)c1cccc(S(=O)(=O)Nc2ccc(C)cc2)c1)N1CCCC1 (centres undefined)	CHRM1 antagonist 78
CCc1ccccc1NC(=O)c1ccc(S(=O)(=O)NCC2CCCO2)cc1 (centres undefined)	Myeloid diff MLP inconclusive
Cc1nc(SC(C(N)=O)c2ccccc2)c(C#N)c(C)c1C (centres undefined)	none
O=S1(=O)c2ccc(Br)cc2N2CCC[C@@H]2CN1Cc1ccc(Cl)cc1	CHRM1 antagonist 24 (no result: ATG4B inhibitor)
CCOC(=O)c1cc2sccc2n1Cc1ccccc1	none
CN(C)CC/C=C1/c2ccccc2Sc2c(O)cc(Cl)cc21	CHRM1 antagonist 97
N#Cc1ccc(OCC(O)CN2CCN(C(c3ccccc3)c3ccccc3)CC2)cc1 (centres undefined)	CHRM1 antagonist 88
Cc1ccc(N)c(C(=O)CCCCC(=O)O)c1	Myeloid diff MLP active
C(=C\c1ccccc1)/CN1CCN(C(c2cc3ccccc3o2)c2nnnn2-c2ccc3c(c2)OCCO3)CC1 (centres undefined)	CHRM1 antagonist 76.3 (no result: ATG4B inhibitor)
Cn1c(SCC(=O)Nc2nccs2)nnc1-c1ccccn1	none
CCOC(=O)C1CCCN(C(=O)Cn2sc3nc(C)cc(C)c3c2=O)C1 (centres undefined)	M1 ag 22.1, Myeloid diff MLP inconclusive
Cc1nn(CC(=O)N2CCN(c3ccccc3)CC2)c(C)c1[N+](=O)[O-]	Myeloid diff MLP active
COc1ccc(S(=O)(=O)Nc2c(O)ccc3ccccc23)cc1OC	none
COc1cccc(CNc2ncnc3ccc(-c4c(C)noc4C)cc23)c1	none
C=CCNC(=O)CN1CCC(n2nnc3cc(C(F)(F)F)ccc32)CC1	none
Cc1ccc(S(=O)(=O)N2CCC(C(=O)N3CCC[C@H]3C(=O)NC3CCS(=O)(=O)C3)CC2)cc1 (some centres undefined)	CHRM1 antagonist 54
O=C(O)Cc1ccc(-n2cccc2)cc1	none
Cc1[nH]c2ccccc2c1/C=N/Nc1nc(Nc2ccccc2)nc(N2CCOCC2)n1	Myeloid diff MLP active
N#C/C(=C/c1ccc(-c2ccccc2)o1)c1nc(-c2cccs2)cs1	Myeloid diff MLP active
COc1cc(NC(=O)Cc2ccc([N+](=O)[O-])cc2)c(C(=O)O)cc1OC	none
CC1CCN(CCCCOc2ccc(F)cc2)CC1	none
Clc1ccc(C2=CSC3=NCCN23)cc1Cl	CHRM1 antagonist 17.1
NC(=O)CC(NC(=O)c1ccccc1)c1ccc(NCCc2ccc(F)cc2)c([N+](=O)[O-])c1 (centres undefined)	none
CC/C(O)=C1\C(=O)CC(c2ccccc2)CC1=NCCc1c(C)[nH]c2ccc(C)cc12 (centres undefined)	Myeloid diff MLP active
Cc1noc(C)c1NC(=O)Nc1ccc2c(c1)C(=O)N([C@H](C)CO)C[C@H](C)[C@@H](CN(C)S(=O)(=O)c1c(C)noc1C)O2	none
Cc1ccc2c(c1)c1c3n2CCCN(Cc2ccccc2)C3CCC1 (centres undefined)	Myeloid diff MLP active
Cc1ccc(-c2nc(-c3ccncc3)no2)cc1	SKN-1 inh 42.5
CCC(C(=O)OCC(=O)C1(O)CCC2C3CCC4=CC(=O)CCC4(C)C3C(O)CC21C)C(C)C (centres undefined)	CHRM1 antagonist 84
Cc1nn(Cc2ccccc2)c(C)c1NC(=O)CCCn1nc([N+](=O)[O-])cc1C	none
C#CCOCCOCCOCCNc1nc(N2CCN(C(=O)[C@H]([C@@H](C)CC)n3cc(CCCCN)nn3)CC2)nc(N2CCN(C(=O)[C@H](CCCCN)n3cc(CC(C)O)nn3)CC2)n1 (some centres undefined)	Myeloid diff MLP active
Cc1nc(N)ncc1CCC1OCCO1	none (no result: ATG4B inhibitor)
COCc1[nH]nc2c1C(c1ccc(OC)cc1)C(C#N)=C(N)O2 (centres undefined)	none
CC(C)=CCC[C@H](C)C[C@@H]1CC2=C(C(=O)OC(C)(C)O2)[C@H](c2ccc(F)cc2)O1	none (no result: ATG4B inhibitor)
Cc1nnsc1C(=O)NC1CCCc2c1cnn2-c1ccc(F)cc1F (centres undefined)	CHRM1 antagonist 31
c1coc(-c2nnc3n2C2(CCCC2)Cc2ccccc2-3)c1	none
Cc1ccn2c(NC3CCCCC3)c(-c3ccc(SC4CCCCC4)cc3)nc2c1	Myeloid diff MLP active (no result: ATG4B inhibitor, CHRM1 antagonist, M1 ag, M1 PAM)
COc1ccc(C2=NS(=O)(=O)N(C)C(C(=O)Nc3ccc(C)cc3)=C2)cc1	none
COc1cc(C2C(C#N)=C(C)NC3=C2C(=O)c2ccccc23)cc(OC)c1OC (centres undefined)	Myeloid diff MLP active
COC(=O)c1c(-c2ccccc2)noc1-c1ccccc1	SKN-1 inh 45.4
O=C(CCC(=O)n1ncc2ccccc21)N1CCCCC1	Myeloid diff MLP active
CCCC[C@@H]1CNCCN1CCc1cc(C(F)(F)F)cc(C(F)(F)F)c1	CHRM1 antagonist 33.6
CCC(=O)N1CCC1(C)C(=O)Nc1ccc(F)cc1 (centres undefined)	none (no result: ATG4B inhibitor)
COc1ccc(CN2CCN(CCc3ccccc3)C(CCO)C2)c(Cl)c1OC (centres undefined)	none
O=C1CC2CCCN2C=C1I (centres undefined)	none
CC1CCN(C(=O)CSc2nc(=O)n3ccccc3n2)CC1	none
CCCN1C(=O)/C(=C/c2ccc(N3CCOCC3)cc2)NC1=S	none
O=[N+]([O-])/C=C/c1cn(Cc2ccccc2)c2ccccc12	none
Cc1ccc(C2N(c3ccc(Cl)cc3)C(=O)N3CCCN23)cc1 (centres undefined)	none
